Source: ChEMBL document CHEMBL1201862, “PubChem BioAssay data set” (2004)
About 3,800 (6.9%) of roughly 55,000 sequences were called active. No stated cut-off is given here; in the data, active = GI50 up to about 1.1 µM and inactive = higher. Not all results are given here. Entries with a potency or affinity are not part of this list.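 All cell lines were grown in 96-well plates and treated with compound for 48 hours. GI50 marks 50% less growth.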

What follows are substances tested on CAKI-1 (assay: NCI tumour cell line growth inhibition, 48 h).

Substance	GI50 [µM]
[Bis(aminomethyl)pentamethylenesilane]dichloropaltinum(II), CHEMBL2146202	2.26
[Bis(aminomethyl)tetramethylenesilane]tetrachloropaltinum(IV), CHEMBL2146189	5.92
[Bis(aminomethyl)diethylsilane]tetrachloroplatinum(IV), CHEMBL2146203	4.06
[Bis(aminomethyl)ethylmethylsilane]tetrachloroplatinum(IV), CHEMBL2146192	1.19
CISPLATIN, CHEMBL11359	1.99
[Bis(aminomethyl)dimethylsilane]tetrachloroplatinum(IV), CHEMBL2146190	4.05
[Bis(aminomethyl)dimethylsilane]dichloroplatinum (II), CHEMBL2146201	12
[Bis(aminomethyl)pentamethylenesilane]tetrachloropaltinum(IV), CHEMBL2146204	2.14
mu-(1,7-nanodiamine-N,N')bis-(cis-aminedichloroplatimum (II)), CHEMBL2146215	50.6
[Bis(aminomethyl)tetramethylenesilane]dichloropaltinum(II), CHEMBL2146205	13.6
cis-Bis[[(trimethylsilyl)methyl]amino]tetrachloroplatinum(IV), CHEMBL2146191	11.9
